Assay outcomes from PubChem.
An excerpt weighted towards active compounds, which were near 1.1% of everything screened.
LRH-1 inv ag – NR5A2 inverse agonism in reporter assay; O00482; HEK293T StAR-luciferase reporter, LRH-1 transfected, 24 h; inhibition, % at 3.6 µM; 360,000 tested, 0.13% active; AID 602396;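 active means inhibition above the mean inhibition of all tested compounds plus 3 SD, cut at about 73% in these data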;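 further: 0% = DMSO wells and 100% = reporter-only cells lacking LRH-1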
GalR3 antag – antagonists of human GalR3. HEK293 GalR3-CNG cAMP membrane potential fluorescence; galR3 body fused to GalR1 C-terminus. 360,000 tested, 0.44% active. AID 651719. O60755. inhibition, % at 3 µM;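 active means inhibition above the screen-wide average plus 3 SD, cut at about 13% in these data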;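 further: forskolin and galanin both at EC90 stimulate the cells; cAMP rise reported by CNG channel membrane potential dye signal; 0% = forskolin plus galanin with DMSO and 100% = forskolin alone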
Target sequence (O60755 1-299 limits assumed): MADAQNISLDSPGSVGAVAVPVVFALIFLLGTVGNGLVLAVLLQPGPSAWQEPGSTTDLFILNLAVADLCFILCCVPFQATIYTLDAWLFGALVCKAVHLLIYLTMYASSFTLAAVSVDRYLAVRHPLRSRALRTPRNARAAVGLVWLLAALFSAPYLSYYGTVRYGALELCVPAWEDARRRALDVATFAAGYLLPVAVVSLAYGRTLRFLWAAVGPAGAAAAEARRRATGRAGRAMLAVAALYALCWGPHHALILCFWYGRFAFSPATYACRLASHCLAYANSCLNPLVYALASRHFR
COUP-TFII inh – NR2F2 (human) inhibition, primary screen; P24468; 370,000 tested, 0.7% active; inhibition, % at 8.6 µM; HEK293T NGFI-A luciferase reporter, luminescence;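 active means inhibition above a per-plate cutoff, mean inhibition of test wells between control levels plus 3 SD, cut at about 38% in these data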;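 further: cells cotransfected with COUP-TFII expression vector driving the NGFI-A reporter; 0% = median of COUP-TF2 test wells and 100% = reporter-only cells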
Target sequence (P24468 whole entry, looked up): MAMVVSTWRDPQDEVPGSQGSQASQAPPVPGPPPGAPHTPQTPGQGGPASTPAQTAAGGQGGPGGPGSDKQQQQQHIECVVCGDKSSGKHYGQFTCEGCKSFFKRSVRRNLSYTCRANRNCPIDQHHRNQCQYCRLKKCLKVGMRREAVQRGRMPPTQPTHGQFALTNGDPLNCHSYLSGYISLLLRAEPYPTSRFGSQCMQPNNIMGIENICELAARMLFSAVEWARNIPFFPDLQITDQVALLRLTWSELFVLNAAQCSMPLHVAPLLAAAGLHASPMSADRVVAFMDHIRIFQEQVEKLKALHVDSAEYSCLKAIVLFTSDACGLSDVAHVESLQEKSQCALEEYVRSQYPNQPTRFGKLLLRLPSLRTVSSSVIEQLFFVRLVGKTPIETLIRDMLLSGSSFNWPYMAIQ
NCOA1 inh – inhibitors of human steroid receptor coactivator 1 (SRC1) | HEK293 GAL4-SRC1 luciferase reporter, luminescence | 360,000 tested, 0.12% active | Q15788 | AID 588354 | inhibition, % at 3.6 µM;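 active means inhibition above the campaign mean plus 3 SD, with each screening campaign given its own cutoff, cut at about 60% in these data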;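 further: 0% = DMSO treated cells and 100% = gossypol at 36 µM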
NCOA3 inh – inhibits human SRC3 coactivator. Q9Y6Q9. HEK293 GAL4-SRC3 luciferase reporter, luminescence. inhibition, % at 3.6 µM. 360,000 tested, 0.17% active. AID 588352;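 active means inhibition above a per-campaign cutoff, the mean of all compounds plus 3 SD, cut at about 60% in these data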;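 further: 0% = DMSO-treated cells and 100% = gossypol-treated cells at 36 µM; higher means less SRC3-driven luciferase light from the GAL4 reporter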
NCOA2 inhibitor – human SRC2 (NCOA2) inhibition. inhibition, % at 9 µM. 370,000 tested, 0.17% active. Q15596. HEK293 GAL4-SRC2 luciferase reporter, luminescence;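 active means inhibition above the mean inhibition of all tested compounds plus 3 SD, set per campaign, cut at about 52% in these data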;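 further: 0% = DMSO treated cells and 100% = cells given Gossypol at 36 µM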
GalR3 antag conf – confirmation of human galanin receptor 3 antagonists; shares compounds with GalR3 antag; HEK293 GalR3 CNG cAMP biosensor, membrane potential fluorescence; galR3 fused to GalR1 carboxy tail; challenged with forskolin and galanin at EC90; inhibition, % at 3 µM; 1,600 tested, 59% active;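 active means inhibition above the primary screen's cutoff, the mean inhibition of all screened compounds plus 3 SD, cut at about 13% in these data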;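 further: 0% = forskolin plus galanin and 100% = forskolin alone with DMSO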
HEK-CNG parental – parental cell agonism counter-screen for GalR3 antagonists; activation, % at 3 µM; AID 652268; shares compounds with GalR3 antag; 1,600 tested, 10% active; HEK293-CNG parental cells, cAMP membrane potential fluorescence; normalised: DMSO wells 0%, forskolin wells 100%; in the data active means activation above about 1.3%
Gal4-VP16 ctr – counter-screen for COUP-TFII antagonists: inhibitors of VP16; inhibition, % at 8.5 µM; 2,500 tested, 25% active; HEK293 Gal4-VP16 luciferase reporter, luminescence; shares compounds with COUP-TFII inh; in the data active means inhibition above about 13%
COUP-TFII conf – confirmation of human COUP-TFII (NR2F2) inhibitors | shares compounds with COUP-TFII inh | 2,500 tested, 45% active | HEK293 NGFI-A luciferase reporter, luminescence | inhibition, % at 8.5 µM;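 active means mean inhibition over three repeats above a set limit taken from the earlier primary screen, cut at about 38% in these data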;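 further: 100% = cells given the luciferase reporter alone without the COUP-TF2 vector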
The depositor's hits bear a star.

Screening Cc1ccc(C(=O)NCCCn2ccnc2)cn1 returned LRH-1 inv ag -13.2, COUP-TFII inh -29.3, NCOA1 inh 0.1, NCOA3 inh 7.5, NCOA2 inhibitor 6.6, GalR3 antag conf 5.7 and HEK-CNG parental -0.2.
Screening COC(=O)[C@]12CCCCC=C1N(Cc1cccc3ccccc13)C(=O)[C@H](CC(=O)NCc1ccc(OC)c(OC)c1)C2 returned LRH-1 inv ag 9.2, GalR3 antag 14.1*, COUP-TFII inh 97.0*, NCOA2 inhibitor 26.0, GalR3 antag conf 75.8*, HEK-CNG parental -0.1, Gal4-VP16 ctr 5.9 and COUP-TFII conf 57.6*.
`O=C(Cn1nnc(-c2ccc(N3CCOCC3)cc2)n1)c1cccc(F)c1` gave COUP-TFII inh -18.6 and NCOA2 inhibitor -1.9.
`OC(c1ccc(F)cc1)c1nc(-c2ccncc2)cs1` (configuration not stated) gave LRH-1 inv ag 16.6, GalR3 antag 13.3*, COUP-TFII inh 41.8*, NCOA1 inh 16.4, NCOA3 inh 23.2, NCOA2 inhibitor -12.6, GalR3 antag conf 31.7*, HEK-CNG parental -0.5, Gal4-VP16 ctr -0.9 and COUP-TFII conf 23.3.
For Cc1ccc(Oc2ccc(OCC(=O)Nc3ccncc3)cc2)cc1 the results were LRH-1 inv ag 61.0, GalR3 antag 104.5*, COUP-TFII inh 72.3*, NCOA1 inh 40.1, NCOA3 inh 31.9, NCOA2 inhibitor 28.7, GalR3 antag conf 109.3*, HEK-CNG parental -0.8, Gal4-VP16 ctr 19.1* and COUP-TFII conf 74.3*.
For COc1cc(CSc2nnnn2-c2ccc(C)cc2)cc(OC)c1OC the results were LRH-1 inv ag 49.3, GalR3 antag 95.6*, COUP-TFII inh 68.5*, NCOA1 inh 15.6, NCOA3 inh 23.1, NCOA2 inhibitor 14.4, GalR3 antag conf 97.7*, HEK-CNG parental 0.4, Gal4-VP16 ctr 0.3 and COUP-TFII conf 53.9*.
Screening Cn1nc(C(C)(C)C)cc1C(=O)NCc1ccc(N2CCCC2=O)cc1 returned LRH-1 inv ag 35.4, GalR3 antag 97.8*, COUP-TFII inh 69.0*, NCOA1 inh 14.6, NCOA3 inh 38.0, NCOA2 inhibitor 18.1, GalR3 antag conf 104.0*, HEK-CNG parental -0.5, Gal4-VP16 ctr -0.6 and COUP-TFII conf 52.0*.
For COC(=O)C1CN(C2CC2)CCS(=O)(=O)N1Cc1cn(Cc2ccc(C)cc2)nn1 (configuration not stated) the results were COUP-TFII inh 3.9 and NCOA2 inhibitor 11.6.
`CCOc1ccc(Oc2ccccc2NC(=O)CSCC(=O)Nc2cc(C)on2)cc1` gave LRH-1 inv ag 23.3, GalR3 antag 40.2*, COUP-TFII inh 50.5*, NCOA1 inh -1.5, NCOA3 inh 17.6, NCOA2 inhibitor 13.2, GalR3 antag conf 72.8*, HEK-CNG parental -0.4, Gal4-VP16 ctr 4.5 and COUP-TFII conf 38.0*.
`Cc1cc(/C=C2/SC(=S)N(c3cccc(Cl)c3)C2=O)c(C)n1-c1cccnc1` gave LRH-1 inv ag 35.7, GalR3 antag 89.8*, COUP-TFII inh 64.9*, NCOA1 inh 11.6, NCOA3 inh 10.6, NCOA2 inhibitor 2.0, GalR3 antag conf 15.1*, HEK-CNG parental 0.1, Gal4-VP16 ctr -21.8 and COUP-TFII conf 64.3*.
Screening O=C(NCC1CCN(Cc2ccc(Cl)cc2)CC1)C1CCCN(c2ncnc3c2nc2n3CCCCC2)C1 (configuration not stated) returned LRH-1 inv ag 24.3, GalR3 antag 61.7*, COUP-TFII inh 58.4*, NCOA1 inh 3.0, NCOA3 inh 27.4, NCOA2 inhibitor 30.9, GalR3 antag conf 84.3*, HEK-CNG parental 2.0*, Gal4-VP16 ctr 8.2 and COUP-TFII conf 34.2.
Screening CCCCOc1ccc(C)cc1CN(CCO)CCO returned LRH-1 inv ag -6.0, GalR3 antag -3.8, COUP-TFII inh 6.9, NCOA1 inh -14.4, NCOA3 inh 3.0 and NCOA2 inhibitor -20.2.
`CCOC(=O)Cn1cc(CN2CCS(=O)(=O)N(Cc3ccccc3)C(C(=O)OC)C2)nn1` (configuration not stated) gave COUP-TFII inh 10.3 and NCOA2 inhibitor -33.7.
For NC(=O)c1ccc(N2CCN(S(=O)(=O)c3ccccc3)CC2)c([N+](=O)[O-])c1 the results were LRH-1 inv ag 38.3, GalR3 antag 32.5*, COUP-TFII inh 53.6*, NCOA1 inh 30.0, NCOA3 inh 5.1, NCOA2 inhibitor 30.9, GalR3 antag conf 115.6*, HEK-CNG parental -1.0, Gal4-VP16 ctr 1.7 and COUP-TFII conf 42.9*.
`CC[C@H]1OC(=O)[C@H](C)[C@@H](O[C@H]2C[C@@](C)(OC)[C@@H](O)[C@H](C)O2)C(C)[C@@H](O[C@@H]2O[C@H](C)C[C@H](N(C)C)[C@H]2O)[C@](C)(O)C[C@@H](C)CN(C)[C@H](C)[C@@H](O)[C@]1(C)O` (some centres not stated) gave COUP-TFII inh -2.8 and NCOA2 inhibitor 2.9.
`COc1ccc(-n2c(SCC(=O)NNC(=S)Nc3ccccc3)nc3ccccc3c2=O)cc1` gave COUP-TFII inh 9.4 and NCOA2 inhibitor 18.4.
For CCCC[C@H]1C2CC(OC(=O)Nc3cc(C)cc(C)c3)C(C2)[C@H]2CCCCN21 (some centres not stated) the results were COUP-TFII inh -14.4 and NCOA2 inhibitor 5.5.
For CCCCCc1ccc(OCCCC[n+]2ccccc2)c(CCCCC)c1 the results were LRH-1 inv ag 41.6, NCOA1 inh -1.5 and NCOA3 inh 44.9.
For CCc1ccc(CN2CCN(C(=O)c3cccc(OC)c3OC)CC2)cc1 the results were LRH-1 inv ag 23.0, GalR3 antag 98.4*, COUP-TFII inh 53.6*, NCOA1 inh 22.2, NCOA3 inh 9.6, NCOA2 inhibitor 13.1, GalR3 antag conf 100.5*, HEK-CNG parental -0.4, Gal4-VP16 ctr -5.8 and COUP-TFII conf 40.2*.
`Cc1ccccc1C(=O)N1CCC(C(=O)Nc2cccc(S(=O)(=O)N3CCCCC3)c2)CC1` gave LRH-1 inv ag 9.8, GalR3 antag -2.6, COUP-TFII inh 33.5, NCOA1 inh 5.9, NCOA3 inh -0.2 and NCOA2 inhibitor 10.3.
`COc1ccc(/C=C2\Sc3ccc(C(=O)N4CCN(Cc5ccccc5)CC4)cc3N(C)C2=O)cc1OC` gave LRH-1 inv ag 31.8, GalR3 antag 60.2*, COUP-TFII inh 70.6*, NCOA1 inh 11.3, NCOA3 inh 28.1, NCOA2 inhibitor 22.7, GalR3 antag conf 106.2*, HEK-CNG parental -0.2, Gal4-VP16 ctr 6.3 and COUP-TFII conf 58.0*.
`CC(=O)c1ccc(NC(=O)CSc2nnc(Cn3cnc4ccccc43)o2)cc1` gave LRH-1 inv ag 27.2, GalR3 antag -4.3, COUP-TFII inh 2.1, NCOA1 inh -9.7, NCOA3 inh 16.4 and NCOA2 inhibitor 3.6.
